The source of these data is PubChem BioAssay AID602448 (National Center for Advancing Translational Sciences (NCATS), 2012).

This test concerns the target Follicle-stimulating hormone receptor (Homo sapiens) (UniProt P23945). The experiment in a line: qHTS for antagonists of the Thyroid Stimulation Hormone Receptor: Hit Validation with Follickle Stimulating Hormone Receptor (FSHR). The settings on record: FSHR-expressing cells, cAMP HTRF, antagonist counterscreen; hits give high values. The source says: The thyroid-stimulating hormone receptor (TSHR) is a member of the 7 trans-membrane-spanning receptor (7TMR) family of cell surface receptors. TSHR-mediated hyperthyroidism is important in thyroid pathology. The development of small molecule antagonists of TSHR may lead to therapeutic approaches for TSHR-mediated hyperthyroidism caused by constitutively activating mutations or stimulating auto-antibodies associated with Graves' disease. Graves' disease is the leading cause of hyperthyroidism and is caused by autoantibodies that stimulate TSHR (TsAbs) causing thyroid growth and unregulated overproduction of thyroid hormones and existing treatments have liabilities (agranulocytosis). In addition, TSHRs are known to be expressed in multiple extrathyroidal tissues including bone, brain, kidney, testis, fat and cells of the immune system but the role of the TSHR in these tissues is not clear. Therefore, TSHR antagonists/inverse agonists could be used as probes of extrathyroidal TSHR function. Finally, TSHR inverse agonists, which are a subclass of antagonists that inhibit agonist-independent (or basal or constitutive) TSHR signaling, could be used to inhibit TSH-independent signaling in patients with recurrent or metastatic thyroid cancer who are receiving thyroid hormone to suppress TSH. […]

Each structure is given as a SMILES string. Active and inactive are the calls of the source.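 The calls were made as follows: active = max inhibition of at least 60%; inconclusive = max inhibition above 30% but below 60%; inactive = max inhibition of 30% or less.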

Follicle-stimulating hormone receptor (Homo sapiens), sequence (P23945 whole entry, looked up): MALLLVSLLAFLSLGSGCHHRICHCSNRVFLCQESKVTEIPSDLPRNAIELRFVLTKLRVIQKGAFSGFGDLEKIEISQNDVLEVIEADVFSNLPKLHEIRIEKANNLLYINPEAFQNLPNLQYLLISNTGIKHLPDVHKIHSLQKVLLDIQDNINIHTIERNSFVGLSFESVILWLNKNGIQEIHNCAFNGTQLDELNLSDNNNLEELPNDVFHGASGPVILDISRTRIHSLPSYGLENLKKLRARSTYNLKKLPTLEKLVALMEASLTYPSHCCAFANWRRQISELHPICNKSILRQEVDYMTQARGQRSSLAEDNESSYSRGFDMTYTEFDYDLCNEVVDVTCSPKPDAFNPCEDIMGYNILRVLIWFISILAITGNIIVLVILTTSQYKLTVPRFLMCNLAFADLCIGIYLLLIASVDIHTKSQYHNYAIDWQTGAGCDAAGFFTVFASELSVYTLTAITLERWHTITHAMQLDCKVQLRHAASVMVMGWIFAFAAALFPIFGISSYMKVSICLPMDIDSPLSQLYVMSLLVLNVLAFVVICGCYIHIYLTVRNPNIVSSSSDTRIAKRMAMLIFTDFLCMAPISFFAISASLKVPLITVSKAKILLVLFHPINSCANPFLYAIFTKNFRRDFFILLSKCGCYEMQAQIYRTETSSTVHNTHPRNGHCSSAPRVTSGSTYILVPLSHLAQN

For the compound `COC(=O)C1=C(c2ccc(-c3ccccc3)c(F)c2)C[C@@H]2CC[C@H]1N2C(=O)NCCOc1ccccc1`, the max inhibition was 79.5% (active).
